# From PubChem BioAssay
# Where “and” joins values, the source holds several entries; their conditions need not be identical. Identical values can stand only once. Calls of active or inactive are those of the source.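 How the source made its calls, unless noted: active means at least 20% inhibition of 6-phosphogluconate dehydrogenase activity; inactive means the rest.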
# What was measured:
# [1] = molecular target: 6-phosphogluconate dehydrogenase, decarboxylating (Homo sapiens) (UniProt P52209); assay: inhibition of human phosphogluconate dehydrogenase – biochemical, recombinant enzyme, NADPH absorbance, primary screen (AID 1159550); details: recombinant 6PGD, NADPH absorbance 341 nm; at 10 µM; stronger effect = higher value
# [2] = molecular target: NAD(+) hydrolase SARM1 (Homo sapiens) (UniProt Q6SZW1); assay: blocking NAD cleavage by SARM1 SAM-TIR – cell lysate, NAD-Glo luminescence (AID 1508614;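 active means compound whose remaining NAD level is above about 45 nM, limit read from the data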); details: SAM-TIR HEK293T lysate NADase, at 1 µM, stronger effect = higher value
# [3] = molecular target: Mitogen-activated protein kinase 7 (Homo sapiens) (UniProt Q13164); assay: Gal4-ERK5 driven luciferase induction – cell-based, HTS, primary screen (AID 1508626;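 active means luciferase signal above three times the same-plate solvent-only control wells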;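 further: luciferase driven by Gal4-ERK5 fusion binding five Gal4 sites before minimal TATA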); details: HeLa Gal4-ERK5 transactivation, 18 h, at 5 µM, stronger effect = higher value
# [4] = compounds altering viability of human ES cells (AID 493140; call rule not given here;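 further: cells exposed to compounds for four days before counting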); details: human embryonic stem cell survival screen; stronger effect = higher value
# [5] = P. berghei load reduction in hepatocytes – cell-based, HepG2, luciferase luminescence, HepG2 viability, primary screen (AID 624349; in the data active means parasite load remaining mostly below about 12%, no sharp cut-off; inactive means mostly above about 10%;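 further: 100% = mean of DMSO negative control wells on the same plate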); details: P. berghei liver stage in HepG2, luciferase luminescence, concentration not given here; parasite load remaining: stronger effect = lower value; viability: measured here: HepG2 viability without parasites
# [6] = viability loss with induced miR-34 in A549 – imaging, A549 dox-inducible miR-34, nuclei and caspase counts, primary screen (AID 1347080;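 active means compounds whose cell count with miR-34 switched on is under 0.7 times the count with it off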); details: A549 miR-34 inducible, Hoechst nuclei count, 48 h
# [7] = MELAS cybrid and Rieske KO viability enhancers – cell-based, MELAS cybrids, Rieske KO mouse fibroblasts, CellTiter-Glo, primary screen (AID 1508586;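 active means mean z-score across replicates of 1.96 or higher in either the MELAS or the Rieske mutant cell line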;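 further: z relative to plate mean and SD of compound and empty wells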); details: low glucose
# [8] = galactose survival enhancers in mitochondrial complex I cybrids – cell-based, galactose medium, ATP luminescence, primary screen (AID 1645843;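 active means z-score of at least 1.8 in each of two replicates, scored against plate mean and spread of sample wells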;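 further: positive z means more ATP and so rescue of galactose-driven cybrid death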); details: complex I mutant cybrid cells, 72 h, stronger effect = higher value
# [9] = stronger effect = lower value, cell number ratio, induced over uninduced
# [10] = measured here: relative caspase fold change +Dox/-Dox
# [11] = measured here: total cells with miR-34 induction, stronger effect = lower value
# [12] = measured here: total cells without miR-34 induction
# Sequence of 6-phosphogluconate dehydrogenase, decarboxylating (Homo sapiens) (P52209 whole entry, looked up): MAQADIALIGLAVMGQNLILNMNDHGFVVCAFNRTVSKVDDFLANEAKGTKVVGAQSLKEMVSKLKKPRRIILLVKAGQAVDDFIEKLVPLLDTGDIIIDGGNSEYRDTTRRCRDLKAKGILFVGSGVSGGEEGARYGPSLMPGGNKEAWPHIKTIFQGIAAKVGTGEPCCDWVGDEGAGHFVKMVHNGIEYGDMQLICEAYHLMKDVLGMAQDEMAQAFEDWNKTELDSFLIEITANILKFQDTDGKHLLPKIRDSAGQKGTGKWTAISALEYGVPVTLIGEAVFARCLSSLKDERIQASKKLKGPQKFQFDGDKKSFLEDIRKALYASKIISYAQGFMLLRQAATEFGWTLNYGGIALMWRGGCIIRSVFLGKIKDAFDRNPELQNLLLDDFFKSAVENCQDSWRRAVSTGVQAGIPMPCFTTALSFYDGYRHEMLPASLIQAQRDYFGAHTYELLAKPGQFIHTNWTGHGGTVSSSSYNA
# Sequence of NAD(+) hydrolase SARM1 (Homo sapiens) (Q6SZW1 whole entry, looked up, the tested form may be a part): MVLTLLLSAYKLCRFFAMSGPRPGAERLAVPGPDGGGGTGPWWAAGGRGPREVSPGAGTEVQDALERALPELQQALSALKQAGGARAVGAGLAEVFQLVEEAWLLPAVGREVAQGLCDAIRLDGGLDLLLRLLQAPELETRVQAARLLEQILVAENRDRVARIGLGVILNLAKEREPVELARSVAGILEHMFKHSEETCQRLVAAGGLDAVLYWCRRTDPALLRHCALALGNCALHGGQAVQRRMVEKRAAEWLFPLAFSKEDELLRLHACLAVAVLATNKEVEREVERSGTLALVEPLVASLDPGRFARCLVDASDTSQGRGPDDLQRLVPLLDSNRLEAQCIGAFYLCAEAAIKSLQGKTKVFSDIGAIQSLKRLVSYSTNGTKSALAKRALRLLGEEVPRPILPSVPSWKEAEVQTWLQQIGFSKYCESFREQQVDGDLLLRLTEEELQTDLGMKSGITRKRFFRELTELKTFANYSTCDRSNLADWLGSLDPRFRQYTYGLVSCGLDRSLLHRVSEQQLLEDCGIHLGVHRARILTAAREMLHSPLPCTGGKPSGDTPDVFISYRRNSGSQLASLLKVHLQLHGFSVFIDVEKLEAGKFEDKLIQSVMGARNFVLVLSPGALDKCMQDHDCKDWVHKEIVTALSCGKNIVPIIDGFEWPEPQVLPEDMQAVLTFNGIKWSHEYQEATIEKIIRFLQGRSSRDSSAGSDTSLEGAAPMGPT
# Sequence of Mitogen-activated protein kinase 7 (Homo sapiens) (Q13164 whole entry, looked up, the tested form may be a part): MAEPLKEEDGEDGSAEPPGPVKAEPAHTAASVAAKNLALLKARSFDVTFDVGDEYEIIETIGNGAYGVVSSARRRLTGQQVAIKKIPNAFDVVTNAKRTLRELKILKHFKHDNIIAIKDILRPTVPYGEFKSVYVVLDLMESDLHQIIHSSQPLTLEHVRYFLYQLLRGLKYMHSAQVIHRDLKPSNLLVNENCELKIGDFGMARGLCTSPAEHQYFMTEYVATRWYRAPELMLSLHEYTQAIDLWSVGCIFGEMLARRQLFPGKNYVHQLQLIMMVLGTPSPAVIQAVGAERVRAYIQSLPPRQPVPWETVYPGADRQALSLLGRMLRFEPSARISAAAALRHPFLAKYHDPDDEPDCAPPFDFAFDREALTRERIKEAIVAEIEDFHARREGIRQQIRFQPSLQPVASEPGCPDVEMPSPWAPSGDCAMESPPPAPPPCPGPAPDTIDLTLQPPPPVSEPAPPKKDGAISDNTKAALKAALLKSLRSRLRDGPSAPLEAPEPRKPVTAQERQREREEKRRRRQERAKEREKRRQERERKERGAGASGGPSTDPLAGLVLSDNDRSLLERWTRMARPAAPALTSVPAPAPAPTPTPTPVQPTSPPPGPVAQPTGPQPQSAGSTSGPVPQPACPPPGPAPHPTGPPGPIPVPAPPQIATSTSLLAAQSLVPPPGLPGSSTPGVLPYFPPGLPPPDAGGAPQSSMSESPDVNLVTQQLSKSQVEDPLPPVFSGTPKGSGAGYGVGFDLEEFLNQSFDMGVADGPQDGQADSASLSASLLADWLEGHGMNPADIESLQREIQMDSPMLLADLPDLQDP
structure (smiles),measurement,setting,value
CCCCCC(=O)O[C@]1(C(C)=O)CC[C@H]2[C@@H]3CCC4=CC(=O)CC[C@]4(C)[C@H]3CC[C@@]21C,inhibition,[1],-2.17% (inactive)
same,remaining NAD,[2],10 nM (inactive)
same,luciferase signal,[3],44 AU (inactive)
CC(=O)NC(CC(C)C)C(=O)O (stereo unspecified),inhibition,[1],4.75% (inactive)
same,remaining NAD,[2],10 nM (inactive)
COc1ccc(CC(=O)c2ccc(O)cc2O)cc1,inhibition,[1],17.5% (inactive)
same,luciferase signal,[3],76 AU (inactive)
O=C(O)c1cc(O)c2c(c1)[C@H]([C@H]1c3cc(C(=O)O)cc(O)c3C(=O)c3c(O[C@@H]4O[C@H](CO)[C@@H](O)[C@H](O)[C@H]4O)cccc31)c1cccc(O[C@@H]3O[C@H](CO)[C@@H](O)[C@H](O)[C@H]3O)c1C2=O,inhibition,[1],6.02% (inactive)
same,remaining NAD,[2],11 nM (inactive)
same,luciferase signal,[3],76 AU (inactive)
C[C@@H]1O[C@@H](OC[C@H]2O[C@@H](Oc3c(-c4ccc(OCCO)c(OCCO)c4)oc4cc(OCCO)cc(O)c4c3=O)[C@H](O)[C@@H](O)[C@@H]2O)[C@H](O)[C@H](O)[C@H]1O,inhibition,[1],-5.09% (inactive)
same,remaining NAD,[2],10 nM (inactive)
same,luciferase signal,[3],72 AU (inactive)
CC(C)CCC[C@@H](C)[C@H]1CC[C@H]2[C@@H]3CC=C4C[C@@H](O)CC[C@]4(C)[C@H]3CC[C@]12C,inhibition,[1],2.5% (inactive)
same,remaining NAD,[2],10 nM (inactive)
same,luciferase signal,[3],52 AU (inactive)
CC(=O)O[C@H]1C[C@@]2(C)[C@@H](C[C@@H](O)[C@H]3[C@@]4(C)CC[C@@H](O)[C@@H](C)[C@@H]4CC[C@@]32C)/C1=C(\CCC=C(C)C)C(=O)O,survival,[4],5.08 (inactive)
same,parasite load remaining,[5],64.8% (inactive)
same,viability,[5],78.6%
same,inhibition,[1],4.42% (inactive)
same,remaining NAD,[2],10 nM (inactive)
same,luciferase signal,[3],128 AU (inactive)
CC(=O)[C@@]1(O)CC[C@H]2[C@@H]3C=C(Cl)C4=CC(=O)[C@@H]5C[C@@H]5[C@]4(C)[C@H]3CC[C@@]21C,inhibition,[1],3.58% (inactive)
same,remaining NAD,[2],10 nM (inactive)
same,luciferase signal,[3],32 AU (inactive)
Nc1nc(N)c2nc(CNc3ccc(C(=O)N[C@@H](CCC(=O)O)C(=O)O)cc3)cnc2n1,inhibition,[1],-4.2% (inactive)
same,remaining NAD,[2],10 nM (inactive)
CN[C@@H]1[C@H](O[C@H]2[C@H](O[C@H]3[C@H](O)[C@@H](O)[C@H](N=C(N)N)[C@@H](O)[C@@H]3N=C(N)N)O[C@@H](C)[C@]2(O)CO)O[C@@H](CO)[C@H](O)[C@H]1O,inhibition,[1],-14.8% (inactive)
same,remaining NAD,[2],10 nM (inactive)
same,luciferase signal,[3],68 AU (inactive)
C=C1C[C@]23C[C@@]1(O)CC[C@H]2[C@@]12C=C[C@H](O)[C@@](C)(C(=O)O1)[C@H]2[C@@H]3C(=O)O,survival,[4],1.25 (inactive)
same,parasite load remaining,[5],101% (inactive)
same,viability,[5],80.4%
same,inhibition,[1],-0.284% (inactive)
same,fold change,[6]; [9],0.973 (inactive)
same,fold change,[6]; [10],0.674
same,cell count,[6]; [11],8110
same,cell count,[6]; [12],8340
same,luciferase signal,[3],40 AU (inactive)
CN1[C@@H]2CC[C@H]1CC(OC(c1ccccc1)c1ccccc1)C2 (stereo partly specified),inhibition,[1],13.6% (inactive)
same,z-score,"[7]; MELAS cybrid survival, CellTiter-Glo 48 h, stronger effect = higher value",-0.23 (inactive)
same,z-score,"[7]; Rieske KO mouse fibroblast survival, CellTiter-Glo 72 h",0.0522
same,luciferase signal,[3],52 AU (inactive)
CN(C)CC/C=C1/c2ccccc2Sc2ccc(Cl)cc21,survival,[4],1.25 (inactive)
same,parasite load remaining,[5],63.4% (inactive)
same,viability,[5],75.2%
same,inhibition,[1],-16.6% (inactive)
same,remaining NAD,[2],10 nM (inactive)
CO/N=C(\C(=O)N[C@@H]1C(=O)N2C(C(=O)O)=C(CSc3nc(=O)c(O)nn3C)CSC12)c1csc(N)n1 (stereo partly specified),inhibition,[1],-13.8% (inactive)
same,fold change,[6]; [9],1.02 (inactive)
same,fold change,[6]; [10],1.74
same,cell count,[6]; [11],10200
same,cell count,[6]; [12],9980
same,z-score,[8],0.175 (inactive)
C=C1C(=O)OC2CC1C(OC(C)=O)C/C(C)=C/CC/C(C)=C\CCC2(C)O (stereo unspecified),inhibition,[1],10.9% (inactive)
same,luciferase signal,[3],16 AU (inactive)
CC1=CC(=O)C2=C(C)CC[C@@H]3[C@H](OC(=O)[C@H]3C)[C@@H]12,survival,[4],21.9 (inactive)
same,parasite load remaining,[5],69.2% (inactive)
same,viability,[5],75.3%
same,inhibition,[1],-50% (inactive)
same,fold change,[6]; [9],0.934 (inactive)
same,fold change,[6]; [10],0.653
same,cell count,[6]; [11],9100
same,cell count,[6]; [12],9750
same,luciferase signal,[3],76 AU (inactive)
CC[C@@H](C(=O)[C@@H](C)[C@@H](O)[C@H](C)CCc1ccc(C)c(O)c1C(=O)O)[C@H]1O[C@](CC)([C@H]2CC[C@](O)(CC)[C@H](C)O2)C[C@@H]1C,parasite load remaining,[5],-0.295% (active)
same,viability,[5],110%
same,inhibition,[1],-6.18% (inactive)
same,fold change,[6]; [9],1.02 (inactive)
same,fold change,[6]; [10],1.03
same,cell count,[6]; [11],2440
same,cell count,[6]; [12],2390
same,luciferase signal,[3],44 AU (inactive)
COC(=O)[C@H]1[C@H]2C[C@H]3c4[nH]c5ccccc5c4CCN3C[C@@H]2CC[C@@H]1O,survival,[4],13.8 (inactive)
same,parasite load remaining,[5],108% (inactive) and 79.2% (inactive)
same,viability,[5],116% and 77.6%
same,inhibition,[1],7.89% (inactive)
same,fold change,[6]; [9],0.836 (inactive)
same,fold change,[6]; [10],1.95
same,cell count,[6]; [11],8660
same,cell count,[6]; [12],10400
same,luciferase signal,[3],44 AU (inactive)
O=C(OC[C@H]1O[C@@H](OC(=O)c2cc(O)c(O)c(OC(=O)c3cc(O)c(O)c(O)c3)c2)[C@H](OC(=O)c2cc(O)c(O)c(OC(=O)c3cc(O)c(O)c(O)c3)c2)[C@@H](OC(=O)c2cc(O)c(O)c(OC(=O)c3cc(O)c(O)c(O)c3)c2)[C@@H]1OC(=O)c1cc(O)c(O)c(OC(=O)c2cc(O)c(O)c(O)c2)c1)c1cc(O)c(O)c(OC(=O)c2cc(O)c(O)c(O)c2)c1,inhibition,[1],12.6% (inactive)
same,remaining NAD,[2],10 nM (inactive)
same,luciferase signal,[3],32 AU (inactive)
C=C(C)[C@@H]1CC[C@]2(CO)CC[C@]3(C)[C@H](CC[C@@H]4[C@@]5(C)CC[C@H](O)C(C)(C)[C@@H]5CC[C@]43C)[C@@H]12,parasite load remaining,[5],104% (inactive)
same,viability,[5],78.6%
same,inhibition,[1],1.58% (inactive)
same,fold change,[6]; [9],0.941 (inactive)
same,fold change,[6]; [10],0.65
same,cell count,[6]; [11],8530
same,cell count,[6]; [12],9060
same,luciferase signal,[3],44 AU (inactive)
CC(=O)OCC(=O)[C@@]1(O)CC[C@H]2[C@@H]3CCC4=CC(=O)CC[C@]4(C)[C@@]3(F)[C@@H](O)C[C@@]21C,survival,[4],16.7 (inactive)
same,parasite load remaining,[5],136% (inactive)
same,viability,[5],91.3%
same,inhibition,[1],-10.7% (inactive)
same,remaining NAD,[2],10 nM (inactive)
same,luciferase signal,[3],84 AU (inactive)
CC(=O)OC(C)(C)[C@@H]1Cc2cc3ccc(=O)oc3cc2O1,inhibition,[1],2.42% (inactive)
same,luciferase signal,[3],40 AU (inactive)
